In PMC7862700, “An all-to-all approach to the identification of sequence-specific readers for epigenetic DNA modifications on cytosine”:

What was measured:
Assay in all cases: DAPPL (digital affinity profiling via proximity ligation, sequencing); 10 mM Tris-HCl pH 7.5, 50 mM NaCl, 1 mM DTT, 4% glycerol, room temperature, 30 min; GST-TFs on glutathione beads, 16-mer random dsDNA library, 0.1% formaldehyde crosslink after washing; high values mean tight binding
Conditions in all cases: protein: recombinant; tags: N-terminal GST; dsDNA, one strand shown
[1] = molecular target: T1, FLI1 (Homo sapiens, UniProt Q01543 1-452)
T1 sequence: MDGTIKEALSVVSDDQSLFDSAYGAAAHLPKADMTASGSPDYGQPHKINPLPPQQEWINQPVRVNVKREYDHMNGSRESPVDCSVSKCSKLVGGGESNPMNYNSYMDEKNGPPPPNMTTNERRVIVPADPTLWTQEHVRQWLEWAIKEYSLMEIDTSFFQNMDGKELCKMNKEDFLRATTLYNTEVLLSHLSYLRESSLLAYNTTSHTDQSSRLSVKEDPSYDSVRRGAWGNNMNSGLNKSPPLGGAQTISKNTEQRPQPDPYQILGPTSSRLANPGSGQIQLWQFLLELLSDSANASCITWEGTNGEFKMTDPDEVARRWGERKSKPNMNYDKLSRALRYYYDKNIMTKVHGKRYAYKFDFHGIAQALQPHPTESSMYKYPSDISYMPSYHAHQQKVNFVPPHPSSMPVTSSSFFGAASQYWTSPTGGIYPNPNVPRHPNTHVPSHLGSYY
Outline: (§1)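 Human transcription factors were made in yeast as GST fusions, captured on glutathione beads and barcoded with DNA. With a tag-only sample included, the pool was incubated with 200 nmole of a random double-stranded 16-mer DNA library in Tris/NaCl/DTT/glycerol buffer at room temperature for 30 min, then crosslinked with 0.1% formaldehyde after washing, ligated by proximity, amplified and sequenced. For binding signal, each hexamer's read frequency for a factor is divided by its frequency for the tag-only sample.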

[2] = molecular target: T2, ELK1 (Homo sapiens, UniProt P19419 1-428)
T2 sequence: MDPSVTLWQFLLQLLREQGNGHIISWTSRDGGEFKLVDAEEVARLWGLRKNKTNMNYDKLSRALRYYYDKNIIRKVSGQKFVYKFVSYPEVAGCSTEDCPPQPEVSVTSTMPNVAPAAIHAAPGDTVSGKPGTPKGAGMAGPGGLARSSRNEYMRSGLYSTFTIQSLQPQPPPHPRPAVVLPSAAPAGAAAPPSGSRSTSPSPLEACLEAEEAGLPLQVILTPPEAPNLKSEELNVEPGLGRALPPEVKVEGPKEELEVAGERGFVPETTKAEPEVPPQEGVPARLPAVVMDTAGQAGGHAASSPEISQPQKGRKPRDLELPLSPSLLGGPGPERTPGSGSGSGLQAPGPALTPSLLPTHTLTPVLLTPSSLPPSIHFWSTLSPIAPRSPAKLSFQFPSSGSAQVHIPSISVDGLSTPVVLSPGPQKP
Outline: as §1

[3] = molecular target: T3, GABPA (Homo sapiens, UniProt Q06546 1-454)
T3 sequence: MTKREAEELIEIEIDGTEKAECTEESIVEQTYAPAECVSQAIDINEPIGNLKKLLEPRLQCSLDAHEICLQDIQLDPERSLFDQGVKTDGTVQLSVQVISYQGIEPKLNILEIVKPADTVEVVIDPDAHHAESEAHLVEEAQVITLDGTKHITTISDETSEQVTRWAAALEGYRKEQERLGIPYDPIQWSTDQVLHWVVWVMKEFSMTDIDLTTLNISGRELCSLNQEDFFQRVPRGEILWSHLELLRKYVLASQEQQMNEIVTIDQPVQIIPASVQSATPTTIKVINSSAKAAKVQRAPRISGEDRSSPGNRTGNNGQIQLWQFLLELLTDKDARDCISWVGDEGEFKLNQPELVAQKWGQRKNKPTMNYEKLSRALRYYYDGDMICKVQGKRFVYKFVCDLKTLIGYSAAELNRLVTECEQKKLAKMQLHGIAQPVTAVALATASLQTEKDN
Outline: as §1

[4] = molecular target: T4, ERG (Homo sapiens, UniProt P11308 1-479)
T4 sequence: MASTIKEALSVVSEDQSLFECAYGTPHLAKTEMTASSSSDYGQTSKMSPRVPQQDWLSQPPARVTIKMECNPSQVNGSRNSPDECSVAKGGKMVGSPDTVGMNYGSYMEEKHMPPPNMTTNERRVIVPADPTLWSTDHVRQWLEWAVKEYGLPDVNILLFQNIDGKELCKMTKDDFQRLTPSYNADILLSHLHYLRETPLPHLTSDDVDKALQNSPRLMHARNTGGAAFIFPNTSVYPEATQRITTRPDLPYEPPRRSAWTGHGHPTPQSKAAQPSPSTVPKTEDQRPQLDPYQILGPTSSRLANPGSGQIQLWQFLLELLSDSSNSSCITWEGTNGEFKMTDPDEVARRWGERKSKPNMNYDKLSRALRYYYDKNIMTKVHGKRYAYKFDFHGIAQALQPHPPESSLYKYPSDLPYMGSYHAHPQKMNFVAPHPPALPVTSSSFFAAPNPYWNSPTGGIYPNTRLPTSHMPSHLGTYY
Outline: as §1

[5] = molecular target: ELF1 (Homo sapiens, UniProt P32519 1-619)
Outline: as §1

[6] = molecular target: T5, EHF (Homo sapiens, UniProt Q9NZC4 1-300)
T5 sequence: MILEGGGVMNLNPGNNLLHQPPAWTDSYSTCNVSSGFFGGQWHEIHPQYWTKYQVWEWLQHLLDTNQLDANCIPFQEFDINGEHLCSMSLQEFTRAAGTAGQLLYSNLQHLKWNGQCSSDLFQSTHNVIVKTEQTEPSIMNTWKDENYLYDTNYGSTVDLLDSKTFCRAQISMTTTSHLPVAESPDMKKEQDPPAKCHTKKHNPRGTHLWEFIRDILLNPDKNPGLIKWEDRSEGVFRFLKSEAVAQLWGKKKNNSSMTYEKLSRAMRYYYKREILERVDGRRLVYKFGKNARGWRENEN
Outline: as §1

[7] = molecular target: SPI1 (Homo sapiens, UniProt P17947 1-270)
Outline: as §1

[8] = molecular target: SPIB (Homo sapiens, UniProt Q01892 1-262)
Outline: as §1

[9] = molecular target: T6, ELK3 (Homo sapiens, UniProt P41970 1-407)
T6 sequence: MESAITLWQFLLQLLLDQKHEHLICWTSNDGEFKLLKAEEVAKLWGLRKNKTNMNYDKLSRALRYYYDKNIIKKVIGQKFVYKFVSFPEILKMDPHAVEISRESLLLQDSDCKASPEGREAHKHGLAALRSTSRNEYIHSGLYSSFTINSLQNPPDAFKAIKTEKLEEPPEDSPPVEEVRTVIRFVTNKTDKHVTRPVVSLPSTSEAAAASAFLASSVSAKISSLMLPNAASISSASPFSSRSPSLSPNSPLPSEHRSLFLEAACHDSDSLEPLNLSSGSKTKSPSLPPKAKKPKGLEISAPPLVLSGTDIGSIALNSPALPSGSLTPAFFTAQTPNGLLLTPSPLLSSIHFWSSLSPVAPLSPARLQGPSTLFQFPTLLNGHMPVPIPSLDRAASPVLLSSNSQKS
Outline: as §1

[10] = molecular target: T7, FEV (Homo sapiens, UniProt Q99581 1-238)
T7 sequence: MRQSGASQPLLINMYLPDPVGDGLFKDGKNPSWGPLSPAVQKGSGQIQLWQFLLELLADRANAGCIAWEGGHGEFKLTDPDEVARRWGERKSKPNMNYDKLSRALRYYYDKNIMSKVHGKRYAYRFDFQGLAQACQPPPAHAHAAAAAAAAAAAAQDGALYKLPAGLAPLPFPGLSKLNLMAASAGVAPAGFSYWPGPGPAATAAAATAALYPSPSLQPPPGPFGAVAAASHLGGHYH
Outline: as §1

[11] = molecular target: ETV5 (Homo sapiens, UniProt P41161 1-510)
Outline: as §1

[12] = molecular target: T8, SPIC (Homo sapiens, UniProt Q8N5J4 1-248)
T8 sequence: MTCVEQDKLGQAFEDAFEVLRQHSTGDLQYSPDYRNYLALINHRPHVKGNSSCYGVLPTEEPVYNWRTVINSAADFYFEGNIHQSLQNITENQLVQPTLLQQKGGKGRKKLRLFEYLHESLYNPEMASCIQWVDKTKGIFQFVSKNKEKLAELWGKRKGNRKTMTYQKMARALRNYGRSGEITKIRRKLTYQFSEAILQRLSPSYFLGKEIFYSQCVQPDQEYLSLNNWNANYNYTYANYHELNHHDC
Outline: as §1

[13] = molecular target: ELF4 (Homo sapiens, UniProt Q99607 1-663)
Outline: as §1

[14] = molecular target: T9, ELK4 (Homo sapiens, UniProt P28324-2 1-405)
T9 sequence: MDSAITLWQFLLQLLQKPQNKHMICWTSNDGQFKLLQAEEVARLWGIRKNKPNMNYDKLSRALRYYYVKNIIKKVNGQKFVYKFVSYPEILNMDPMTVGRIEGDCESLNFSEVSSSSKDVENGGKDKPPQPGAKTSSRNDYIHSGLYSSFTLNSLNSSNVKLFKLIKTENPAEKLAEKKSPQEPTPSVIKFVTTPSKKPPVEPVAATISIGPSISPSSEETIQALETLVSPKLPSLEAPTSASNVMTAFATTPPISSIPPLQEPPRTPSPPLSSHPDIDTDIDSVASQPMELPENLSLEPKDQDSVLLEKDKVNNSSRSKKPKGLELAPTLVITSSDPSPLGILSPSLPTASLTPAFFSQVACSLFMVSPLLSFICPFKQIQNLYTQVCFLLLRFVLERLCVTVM
Outline: as §1

[15] = molecular target: T10, ELF3 (Homo sapiens, UniProt P78545 1-371)
T10 sequence: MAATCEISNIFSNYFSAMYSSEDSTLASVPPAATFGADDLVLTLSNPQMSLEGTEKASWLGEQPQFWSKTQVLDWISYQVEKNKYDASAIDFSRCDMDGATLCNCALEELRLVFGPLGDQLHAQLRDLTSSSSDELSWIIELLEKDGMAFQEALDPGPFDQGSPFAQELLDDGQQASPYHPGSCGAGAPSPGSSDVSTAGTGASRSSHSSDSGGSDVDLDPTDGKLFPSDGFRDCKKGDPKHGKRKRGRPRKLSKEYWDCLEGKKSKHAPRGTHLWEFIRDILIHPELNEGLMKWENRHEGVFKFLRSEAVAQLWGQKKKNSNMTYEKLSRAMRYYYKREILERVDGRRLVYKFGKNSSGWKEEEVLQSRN
Outline: as §1

[16] = molecular target: ETV1 (Homo sapiens, UniProt P50549 1-477)
Outline: as §1

Chain of ETV1 (P50549 whole entry): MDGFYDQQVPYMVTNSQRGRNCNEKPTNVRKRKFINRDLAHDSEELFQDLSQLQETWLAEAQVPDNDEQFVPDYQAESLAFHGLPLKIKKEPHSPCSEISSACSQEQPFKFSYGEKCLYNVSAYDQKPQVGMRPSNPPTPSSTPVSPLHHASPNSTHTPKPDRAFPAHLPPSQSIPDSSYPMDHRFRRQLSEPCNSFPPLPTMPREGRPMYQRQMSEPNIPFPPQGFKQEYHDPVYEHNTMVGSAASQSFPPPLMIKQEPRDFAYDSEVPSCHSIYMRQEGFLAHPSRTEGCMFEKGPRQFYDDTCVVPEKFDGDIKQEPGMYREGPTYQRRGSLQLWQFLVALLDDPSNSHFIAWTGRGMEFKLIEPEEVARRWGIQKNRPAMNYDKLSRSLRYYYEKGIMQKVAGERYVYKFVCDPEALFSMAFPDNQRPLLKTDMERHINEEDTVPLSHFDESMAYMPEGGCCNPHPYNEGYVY
Chain of SPIB (Q01892 whole entry): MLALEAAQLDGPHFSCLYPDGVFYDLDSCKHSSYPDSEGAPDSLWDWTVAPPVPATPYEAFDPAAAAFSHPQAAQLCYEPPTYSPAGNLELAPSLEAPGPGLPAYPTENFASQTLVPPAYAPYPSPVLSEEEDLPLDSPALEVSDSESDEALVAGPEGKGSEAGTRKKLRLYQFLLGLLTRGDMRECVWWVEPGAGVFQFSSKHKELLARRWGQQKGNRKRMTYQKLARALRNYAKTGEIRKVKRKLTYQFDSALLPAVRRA
Chain of ELF1 (P32519 whole entry): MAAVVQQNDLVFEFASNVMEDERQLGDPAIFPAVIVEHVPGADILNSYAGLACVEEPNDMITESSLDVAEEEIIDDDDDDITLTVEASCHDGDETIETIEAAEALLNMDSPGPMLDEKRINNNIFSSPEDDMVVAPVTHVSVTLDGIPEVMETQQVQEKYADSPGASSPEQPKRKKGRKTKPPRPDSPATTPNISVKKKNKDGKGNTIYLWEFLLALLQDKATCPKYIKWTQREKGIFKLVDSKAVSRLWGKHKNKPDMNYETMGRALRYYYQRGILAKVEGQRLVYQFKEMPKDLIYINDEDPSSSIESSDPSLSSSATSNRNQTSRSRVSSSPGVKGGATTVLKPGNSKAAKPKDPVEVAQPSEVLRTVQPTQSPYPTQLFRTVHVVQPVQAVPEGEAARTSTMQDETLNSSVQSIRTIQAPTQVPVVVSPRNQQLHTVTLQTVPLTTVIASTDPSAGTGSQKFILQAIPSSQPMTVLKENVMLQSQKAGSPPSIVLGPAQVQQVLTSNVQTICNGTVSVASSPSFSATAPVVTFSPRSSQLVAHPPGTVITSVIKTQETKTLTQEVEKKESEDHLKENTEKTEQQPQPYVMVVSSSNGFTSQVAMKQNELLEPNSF
Chain of ELF4 (Q99607 whole entry): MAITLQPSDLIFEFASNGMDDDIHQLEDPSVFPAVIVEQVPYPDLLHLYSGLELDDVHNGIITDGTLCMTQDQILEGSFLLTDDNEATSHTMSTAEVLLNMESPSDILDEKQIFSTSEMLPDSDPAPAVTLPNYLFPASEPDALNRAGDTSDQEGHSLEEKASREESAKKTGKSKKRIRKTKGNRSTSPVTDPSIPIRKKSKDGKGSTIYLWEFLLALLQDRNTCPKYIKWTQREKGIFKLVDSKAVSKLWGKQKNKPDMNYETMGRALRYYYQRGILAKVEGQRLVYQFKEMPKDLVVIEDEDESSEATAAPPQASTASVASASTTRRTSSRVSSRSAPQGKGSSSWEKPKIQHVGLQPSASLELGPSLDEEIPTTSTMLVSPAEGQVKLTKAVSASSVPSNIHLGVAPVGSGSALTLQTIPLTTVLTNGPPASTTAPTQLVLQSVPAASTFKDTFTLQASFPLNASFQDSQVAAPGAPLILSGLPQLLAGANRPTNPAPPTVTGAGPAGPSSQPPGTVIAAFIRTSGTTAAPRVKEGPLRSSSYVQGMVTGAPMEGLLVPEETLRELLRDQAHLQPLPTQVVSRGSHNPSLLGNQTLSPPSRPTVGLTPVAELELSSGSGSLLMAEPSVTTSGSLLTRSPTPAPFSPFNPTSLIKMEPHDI
Chain of ETV5 (P41161 whole entry): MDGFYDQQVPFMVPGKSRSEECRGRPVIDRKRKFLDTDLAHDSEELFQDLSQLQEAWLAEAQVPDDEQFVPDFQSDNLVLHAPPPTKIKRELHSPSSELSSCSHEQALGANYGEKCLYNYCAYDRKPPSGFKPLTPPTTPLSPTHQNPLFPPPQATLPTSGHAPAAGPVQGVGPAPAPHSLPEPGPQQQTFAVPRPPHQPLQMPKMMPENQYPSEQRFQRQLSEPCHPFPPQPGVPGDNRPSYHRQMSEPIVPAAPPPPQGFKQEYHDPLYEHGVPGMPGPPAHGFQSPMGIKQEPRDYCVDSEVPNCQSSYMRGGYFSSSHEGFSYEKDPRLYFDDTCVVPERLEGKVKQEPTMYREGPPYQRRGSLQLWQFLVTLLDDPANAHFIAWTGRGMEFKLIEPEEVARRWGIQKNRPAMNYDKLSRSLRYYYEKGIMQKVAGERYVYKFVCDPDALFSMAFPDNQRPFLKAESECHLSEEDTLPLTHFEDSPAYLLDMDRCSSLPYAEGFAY

Sequence: CCAATG
- binding signal [1]: 1.14 fold enrichment (6-mer frequency, TF over GST control)
- binding signal [2]: 1.11 fold enrichment (6-mer frequency, TF over GST control)
- binding signal [3]: 1.14 fold enrichment (6-mer frequency, TF over GST control)
- binding signal [4]: 1 fold enrichment (6-mer frequency, TF over GST control)
- binding signal [5]: 1.15 fold enrichment (6-mer frequency, TF over GST control)
- binding signal [6]: 1.03 fold enrichment (6-mer frequency, TF over GST control)
- binding signal [7]: 1.08 fold enrichment (6-mer frequency, TF over GST control)
- binding signal [8]: 1.15 fold enrichment (6-mer frequency, TF over GST control)
- binding signal [9]: 1.08 fold enrichment (6-mer frequency, TF over GST control)
- binding signal [10]: 1.1 fold enrichment (6-mer frequency, TF over GST control)
- binding signal [11]: 1.03 fold enrichment (6-mer frequency, TF over GST control)
- binding signal [12]: 1.03 fold enrichment (6-mer frequency, TF over GST control)
- binding signal [13]: 1.13 fold enrichment (6-mer frequency, TF over GST control)
- binding signal [14]: 1.13 fold enrichment (6-mer frequency, TF over GST control)
- binding signal [15]: 1.05 fold enrichment (6-mer frequency, TF over GST control)
- binding signal [16]: 1.06 fold enrichment (6-mer frequency, TF over GST control)

Sequence: GGGCTC
- binding signal [1]: 1.21 fold enrichment (6-mer frequency, TF over GST control)
- binding signal [2]: 1.24 fold enrichment (6-mer frequency, TF over GST control)
- binding signal [3]: 1.32 fold enrichment (6-mer frequency, TF over GST control)
- binding signal [4]: 1.17 fold enrichment (6-mer frequency, TF over GST control)
- binding signal [5]: 1.2 fold enrichment (6-mer frequency, TF over GST control)
- binding signal [6]: 1.03 fold enrichment (6-mer frequency, TF over GST control)
- binding signal [7]: 1.11 fold enrichment (6-mer frequency, TF over GST control)
- binding signal [8]: 1.26 fold enrichment (6-mer frequency, TF over GST control)
- binding signal [9]: 1.22 fold enrichment (6-mer frequency, TF over GST control)
- binding signal [10]: 1.15 fold enrichment (6-mer frequency, TF over GST control)
- binding signal [11]: 1.18 fold enrichment (6-mer frequency, TF over GST control)
- binding signal [12]: 1.19 fold enrichment (6-mer frequency, TF over GST control)
- binding signal [13]: 1.26 fold enrichment (6-mer frequency, TF over GST control)
- binding signal [14]: 1.09 fold enrichment (6-mer frequency, TF over GST control)
- binding signal [15]: 1.19 fold enrichment (6-mer frequency, TF over GST control)
- binding signal [16]: 1.29 fold enrichment (6-mer frequency, TF over GST control)
